# H9c2 protect = protects H9c2 cardiomyocytes from peroxide injury; actives 0.63% (n = 360,000); H2O2 injury protection, ATPLite, 2 h; protection from H2O2 cell death, % at 20 µM;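 active means compounds giving at least 50% protection of heart cells from peroxide-induced death in the single-dose screen, raw or plate-pattern-corrected value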;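 further: 0% = DMSO wells with peroxide and 100% = DMSO wells without peroxide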
# aDG glyco act = alpha-DG glycosylation activation; Pro5-aDG cells, alpha-DG glycosylation AlphaScreen (IIH6); 0% Pro5, 100% B10-LARGE cell signal; activation, % at 10 µM; actives 0.22% (n = 360,000); AID 624168;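 active means activation of at least 8% versus controls, or a plate z-score of at least 8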;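 further: Pro5 are CHO cells carrying HIG-tagged alpha-DG that lacks glycosylation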
# H9c2 TAG inh = reduces triacylglycerol accumulation in H9c2 cells. Nile Red lipid (TAG) fluorescence; cells loaded with 200 µM oleic acid. inhibition, % at 12.5 µM. actives 0.66% (n = 230,000). AID 651582;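 active means pattern-corrected inhibition of lipid staining of at least 50% with the nuclear-stain viability signal not falling by more than 50%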;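 further: 0% = DMSO wells and 100% = triacsin C control wells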
# MIN6 prolif = inducers of beta-cell replication in MIN6 cells | MIN6 cells proliferation, ATPlite luminescence, 48 h; cells starved in 0.2% serum; 100% = growth in 10% serum | proliferation, % at 10 µM | actives 0.29% (n = 330,000) | AID 2380;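 active means compounds whose signal lies at least 3.5 SD above the mean of all wells on their plate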;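 further: 0% = DMSO-treated cells in low-serum medium and 100% = 10% serum control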
# FAS-TE inh = inhibitors of human fatty acid synthase thioesterase domain. recombinant FAS-TE, OMFH fluorogenic substrate, fluorescence endpoint. P49327. actives 0.67% (n = 360,000). AID 602261. inhibition, % at 15 µM;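 active means compounds whose normalised, plate-corrected inhibition of enzyme fluorescence in the single-dose primary screen is 50% or more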;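 further: 0% = DMSO with enzyme and 100% = substrate without enzyme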
# m-calpain inh = blocks pig calpain II enzyme activity; purified calpain II, fluorogenic peptide substrate, 30 min; inhibition, % at 16 µM; actives 0.37% (n = 220,000); AID 1236;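 active means inhibition above about 50%, limit read from the data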
# FAS-TE inh conf = confirmation of human fatty acid synthase thioesterase inhibitors. shares compounds with FAS-TE inh. recombinant FAS-TE, OMFH fluorogenic substrate, fluorescence. inhibition, % at 15 µM. actives 45% (n = 2,300);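 active means compounds inhibiting the enzyme by at least 50% at 15 µM in any one of the replicates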;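 further: 0% = enzyme with DMSO only and 100% = wells lacking enzyme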
# An asterisk follows results filed as active; . = not tested or not shown. An excerpt weighted towards active compounds, which were near 2.3% of everything screened.
SMILES,H9c2 protect,aDG glyco act,H9c2 TAG inh,MIN6 prolif,FAS-TE inh,m-calpain inh,FAS-TE inh conf
CC(C)(C)OC(=O)NCc1ccc(CNC(=O)c2[nH]cnc2C(=O)N[C@@H](Cc2ccccc2)C(=O)OCc2ccccc2)cc1,-10,0,.,-9,17,.,.
CCS(=O)(=O)c1ccc(-c2csc(-c3ccccc3)n2)c(Cl)c1Cl,-23,1,-12,-3,84*,8,71*
Cc1ccc(S(=O)(=O)Nc2ccc3c(c2)c2c(n3S(=O)(=O)c3ccc(C)cc3)CCCC2=O)cc1,-2,0,.,-4,51*,42,20
CC(C)c1ccc(/C=N/NC(=O)c2cc(-c3cccc([N+](=O)[O-])c3)n[nH]2)cc1,2,0,7,-4,2,40,.
COc1cc(/C=C2/SC(=S)N(c3ccccc3)C2=O)ccc1Oc1nc(N2CCOCC2)nc(N2CCOCC2)n1,5,0,-3,0,63*,-46,-3
O=C1C=C(c2ccc(Cl)c(C(F)(F)F)c2)C[C@@H](c2ccc(F)cc2)C1,-13,0,4,-7,53*,.,32
Cc1ccc(S(=O)(=O)N(Cc2ccccc2)c2ccccc2C(=O)Nc2ccccc2C(=O)NCc2ccco2)cc1,-11,0,.,-6,53*,-52,32
Oc1ccc(Cl)cc1/C=N/c1nccs1,16,0,.,-1,-3,-23,.
Cc1ccc2nc3n(c(=O)c2c1)-c1ccc(Cl)cc1C(=O)NC3Cc1ccccc1 (centres undefined),.,.,.,2,.,.,.
Cc1ccc(C(=O)Nc2cccc(S(=O)(=O)N3CCCC3)c2)o1,4,0,11,0,5,.,.
Cc1ccc([N+](=O)[O-])cc1NC(=O)CN(C(=O)c1ccc(Cl)cc1)C1CCCCC1,5,0,-28,-4,86*,21,91*
O=C(Nc1cc([N+](=O)[O-])ccc1Cl)C(Sc1ccccc1)c1ccccc1 (centres undefined),-5,0,.,-6,73*,38,67*
O=[N+]([O-])c1ccc(S(=O)(=O)Nc2nnc(C3CCCCC3)s2)cc1,-4,0,.,-2,50*,.,65*
O=C(NCCCc1ccccc1)c1cccc([N+](=O)[O-])c1,0,0,.,-2,67*,-6,51*
C[C@H](NC(=O)c1[nH]cnc1C(=O)Nc1ccccc1)c1ccccc1,24,0,8,-7,22,.,.
COc1cccc(NC(C)C(=O)Nc2cc([N+](=O)[O-])ccc2Cl)c1 (centres undefined),1,0,-2,-2,56*,18,58*
Cc1cc(Cl)ccc1OC(C)C(=O)Nc1ccc([N+](=O)[O-])cn1 (centres undefined),-3,0,.,-2,52*,11,22
C[C@@H]1CN([C@H](C)CO)S(=O)(=O)c2ccc(C#Cc3ccccc3)cc2O[C@H]1CN(C)C(=O)Nc1ccc2c(c1)OCO2,20,0,38,.,30,.,.
O=C(NCC(=O)N1CCCCCCC1)c1cccc([N+](=O)[O-])c1,-5,0,9,-2,15,.,.
CC(=O)N(C1CC(C)C(C#N)(C#N)C1(C#N)C#N)N(C)C (centres undefined),-11,0,27,-7,54*,8,63*
Cc1ccc(C(=O)Nc2cccc(C(F)(F)F)c2)cc1NC(=O)c1c[nH]c2cc(C(F)(F)F)ccc2c1=O,-8,0,7,3,-8,.,.
CC1C(=O)N(c2ccc(S(=O)(=O)N(C)C)cc2)C1(/C=C/c1ccccc1)C(=O)NC1CCCC1 (centres undefined),-3,0,.,-2,61*,-49,33
CC(=O)c1cc(C#N)c(SCCC(C)C)nc1C,0,0,.,4,56*,-1,48
CCC(C(=O)NCC1CCCO1)N(Cc1ccc(F)cc1)C(=O)CNS(=O)(=O)c1ccccc1 (centres undefined),2,0,.,0,-1,.,.
COc1cc2cc(CN(Cc3cccs3)C(=S)Nc3ccccc3)c(=O)[nH]c2cc1OC,40,0,.,0,79*,-90,31
SMILES,H9c2 protect,aDG glyco act,H9c2 TAG inh,MIN6 prolif,FAS-TE inh,m-calpain inh,FAS-TE inh conf
O=C1CC(N(CCc2ccccc2)C(=S)Nc2cc(Cl)ccc2Cl)C(=O)N1c1c(Cl)cccc1Cl (centres undefined),-7,2,15,-4,56*,-65,9
CCC(CC)C(=O)Nc1cc([N+](=O)[O-])ccc1Cl,0,0,.,-3,17,16,.
COc1ccc(C(=O)Nn2c(SCc3cccc([N+](=O)[O-])c3)nc3ccccc3c2=O)cc1,0,0,.,0,59*,-25,51*
O=C(COC(=O)CCc1ccccc1)NNC(=O)c1ccccc1,4,0,-13,-4,-4,.,.
O=C1NC[C@@H](CCCCN2C[C@H](Cc3ccc(O)cc3)N(CCC3CCCCC3)C(=O)C2=O)N(Cc2ccccc2)C1=O,.,0,.,.,6,.,.
CCOC(=O)c1c(NC(=O)COC(=O)c2nccnc2N)sc(C(=O)N(C)C)c1C,11,0,6,-1,-4,.,.
C[C@@H]1CCCCO[C@H](CN(C)S(=O)(=O)c2cccs2)[C@@H](C)CN([C@H](C)CO)C(=O)c2cc(NC(=O)Nc3ccc4c(c3)OCO4)ccc2O1,12,0,9,.,60*,.,11
COc1ccc([N+](=O)[O-])cc1NC(=O)CCN1CCOCC1,0,0,.,-3,10,.,.
Cc1cc(C)c2c3c(c(-c4ccccc4)n2n1)c(=O)n(C)c(=O)n3C,-1,0,2,.,-8,.,.
CCOc1ccc(OCC)c(NC(=O)C2CCCN(C(=O)c3ccc(Cl)cc3)C2)c1 (centres undefined),2,0,-2,-2,5,.,.
COc1ccc(NC(=O)Nc2cccc3[nH]c([C@@H]4O[C@H](CO)[C@@H](O)[C@H](O)[C@H]4O)nc23)cc1OC1CCCC1,9,0,9,.,-5,.,.
O=C(CSc1nnc(CNC(=O)c2c(F)cccc2F)o1)NCc1ccccc1Cl,-1,0,4,1,-4,.,.
COc1ccc(N(CC(=O)N/N=C/c2ccc(OC3CSC3)cc2)S(=O)(=O)c2ccccc2)cc1,-6,0,.,0,50*,-28,6
Cc1[nH]n2c(=O)cc(-c3ccc([N+](=O)[O-])cc3)nc2c1-c1ccccc1,37,0,0,-3,59*,.,77*
CCCCn1c(=NC(C)=O)c(C#N)cc2c(=O)n3cccc(C)c3nc21,9,0,6,-1,50*,.,32
Cc1ccc(-c2ccc(CN3C(C(C)C)C(=O)N(Cc4cn(Cc5ccco5)nn4)CCS3(=O)=O)cc2)cc1 (centres undefined),-25,0,-26,.,26,.,.
CCOc1ccc(-c2cnc(NCc3cccc4ccccc34)n2CCOC)cc1,-12,1,.,-5,7,.,.

# Bioassay records: PubChem, several laboratories
